This passage reports Potency and viability (% of control) results from PubChem BioAssay (NCATS).

Several values for one entry are separate records, joined by “and”; a condition that tells them apart may be missing. Equal entries are not always repeated. Results filed as inconclusive are left out. Activity calls are given as the source filed them. The call rests on the fitted dose curve; in most records, active means well fitted cell-killing curve with a large enough effect; inconclusive means small, poorly fitted or top-dose-only effect, or effect the other way; inactive means no such curve, though single readings can be large or run the other way.
Potency means the concentration at half of the fitted maximal effect.

This assay in a line: Viability qHTS for spleen associated tyrosine kinase inhibitor (SYKi) naive MV4-11 cells (AID 1963823). Further: nearly all actives have a fitted effect of over 40% in size. To be noted: MV4-11 AML viability, CellTiter-Glo luminescence, 72 h; series mostly up to 45 µM. The gist of the method: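 In this viability screen, compounds acted on SYK inhibitor naive MV4-11 cells for three days (72 hr, 37 C). Remaining viable cells were measured by CellTiter-Glo luminescence following a 10 min room-temperature development.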
In general terms: Quantitative high-throughput screening tests each substance at several concentrations.
For `C=CC(=O)Nc1cccc(Oc2nc(Nc3ccc(N4CCN(C)CC4)cc3OC)ncc2Cl)c1`, the Potency is 1.64 µM (active) and 1.66 µM (active).

On to `CS(=O)(=O)CCNCc1ccc(-c2ccc3ncnc(Nc4ccc(OCc5cccc(F)c5)c(Cl)c4)c3c2)o1`, for which the Potency was 20.6 µM (active) and 14.8 µM (active).

For the compound `CC(=O)OCCN1C(=O)c2c(C)nc3ccc(S(=O)(=O)N4CCOCC4)cc3c2C1=O`, the Potency entry is “inactive”.

Take `Cc1ccc(C(=O)N(CCCN)[C@@H](c2oc3cc(Cl)ccc3c(=O)c2Cc2ccccc2)C(C)C)cc1`: the Potency was 0.0105 µM (active).

In the case of `CC(C)(S)[C@@H](N)C(=O)O`, the viability (% of control) is 88.9% [at 4.97 µM] (inactive).

In the case of `NC1(C(=O)N[C@@H](CCO)c2ccc(Cl)cc2)CCN(c2ncnc3[nH]ccc23)CC1`, the Potency was 0.461 µM (active).

`COc1cc(C(C)C)c2c(c1)S(=O)(=O)N(COc1cc(=O)n3cccc(OCCN4CCCCC4)c3n1)C2=O`: the Potency was 20.9 µM (active).

Take `CC1(C)[C@H](C(=O)O)N2C(=O)C[C@H]2S1(=O)=O`: the Potency result is “inactive”.

In the case of `C#Cc1cccc(Nc2ncnc3cc(OCCOC)c(OCCOC)cc23)c1`, the Potency was 3.76 µM (active) and 1.86 µM (active).

On to `COc1cc2c(cc1-c1c(C)noc1C)ncc1[nH]c(=O)n([C@H](C)c3ccccn3)c12`, for which the Potency was 0.206 µM (active).

As for `Cn1c(NCCN(CCO)CCCc2ccc([N+](=O)[O-])cc2)cc(=O)n(C)c1=O`, the Potency entry was “inactive”.

On to `CN1CCC(=C2c3ccccc3CCc3sccc32)CC1`, for which the Potency is 14.8 µM (active).

On to `CCOc1cc(N2CCC(O)CC2)ccc1Nc1ncc2c(n1)N(C)c1ccccc1C(=O)N2C`, for which the Potency was 1.86 µM (active).

For `CCOc1ccc(Nc2nc(-c3c(C)nc4ccccn34)cs2)cc1`, the Potency is 41.1 nM (active) and 33.2 nM (active).

Regarding `c1cncc(CN2CCC(n3ncc4c(N5CCOCC5)nc(-c5ccc6[nH]ccc6c5)nc43)CC2)c1`, the Potency was 1.03 µM (active) and 1.32 µM (active).

On to `NCC(=O)Nc1ccc(-n2nc(C(F)(F)F)cc2-c2ccc3c(ccc4ccccc43)c2)cc1`, for which the Potency was 5.8 µM (active) and 5.9 µM (active).

Turning to `CN(C)c1ccc(C(=O)NCCCCCCC(=O)NO)cc1`, the Potency was 0.833 µM (active).

With `CCc1nc(N)nc(N)c1-c1ccc(Cl)cc1`, the Potency is 3.76 µM (active).

Consider `CC(C)(O)c1cc2nc(-c3cnc(N)nc3)nc(N3CCOCC3)c2s1`, for which the Potency is 0.58 µM (active).

For the compound `CCCCCNC(=O)N1CCC(CN(Cc2ccc(Cl)cc2)Cc2ccc([N+](=O)[O-])s2)C1` (centres undefined), the Potency is 20.9 µM (active).

Take `Cc1cccc(-c2[nH]c(C(C)(C)C)nc2-c2ccc3nccnc3c2)n1`: the Potency was 20.9 µM (active) and 3.26 µM (active).

Consider `Nc1ccc(C(=O)Nc2cccc(-c3nc(N4CCOCC4)c4oc5ncccc5c4n3)c2)cn1`, for which the Potency is 10.3 µM (active).

As for `CN1CCN(c2ncc(-c3cc(Cl)cc(Cl)c3Cl)c(N)n2)CC1`, the Potency is 16.6 µM (active).

Regarding `NC(=O)N1CCC(CC(=O)N2CCC([C@H]3c4ncc(Br)cc4CCc4cc(Cl)cc(Br)c43)CC2)CC1`, the Potency was 5.9 µM (active).

Regarding `CC(C)Nc1cc(-c2c[nH]c(C(=O)N[C@H](CO)c3cccc(Cl)c3)c2)c(Cl)cn1`, the Potency was 2.91 µM (active) and 2.09 µM (active).

As for `N#Cc1c(NC(=O)c2cccc3ccccc23)sc2c1CCCC2`, the Potency was 0.116 µM (active).

`CCn1nnc2c(N3CCOCC3)nc(-c3ccc(NC(=O)Nc4ccc(C(=O)N5CCN(C)CC5)cc4)cc3)nc21`: the Potency is 20.6 nM (active) and 46.8 nM (active).

In the case of `CC1=C[C@@H]2[C@@H]([C@@H](O)C[C@@]3(C)[C@H]2C[C@@H](C)[C@]3(O)C(=O)CO)[C@@]2(C)Cc3cnn(-c4ccccc4)c3C=C12`, the Potency is 0.731 µM (active).

For `O=C(NC[C@H](O)CO)c1ccncc1Nc1ccc(I)cc1F`, the Potency is 0.235 µM (active).

For the compound `Cc1cnc(C(=O)NCCc2ccc(S(=O)(=O)NC(=O)NC3CCCCC3)cc2)cn1`, the Potency result was “inactive”.

For `Cc1cc(C(=O)N2CCN(c3cccc(Cl)c3)CC2)n(-c2ccccc2)n1`, the Potency is 1.46 µM (active).

`COc1cc2ncnc(Nc3ccc(F)c(Cl)c3)c2cc1OCCCN1CCOCC1`: the Potency is 4.22 µM (active).

Consider `Cc1ccc(S(=O)(=O)OCC(=O)Nc2ccc(C(=O)O)c(O)c2)cc1`, for which the Potency result was “inactive”.

On to `O=C(c1ccc(OCCN2CCCCC2)cc1)c1c(-c2ccc(O)cc2)sc2cc(O)ccc12`, for which the Potency was 14.8 µM (active) and 16.4 µM (active).
